Results published in PMC13494018.
Values without a mark were called inactive. How the calls were made is not given here.

B1: design_609_7ee6ce64-4629-41e8-bcb4-ba0da017284d_2306_dldesign_0_cycle1_af2pred (protein)
chain: LSENEKLKKAADYTSKAAKLAAEAAKKYKLPPEAVKKAQEAINLLFSSTDKETAEKAVELAKEAAKYMPESVAKKFLELVEKAAEYWS
B2: design_609_7ee6ce64-4629-41e8-bcb4-ba0da017284d_2471_dldesign_0_cycle1_af2pred (protein)
chain: MEALKARGDLDVVADQATQIAKLAAEHPELAELGKRAAELAARAKAAQAGDPEETIKKAKELRAERRELVAETKKRLAAL
B3: design_609_7ee6ce64-4629-41e8-bcb4-ba0da017284d_2287_dldesign_0_cycle1_af2pred (protein)
chain: SDLEATELQIKAARLVAEAKRALAELTPEEGLARAKELFAEAEKAVKAAAKLLSPEAGKALVAALKERSAAILAEAEKAAAA
B4: design_609_7ee6ce64-4629-41e8-bcb4-ba0da017284d_2438_dldesign_0_cycle1_af2pred (protein)
chain: MKEEMIKEAKKLMEEGKKKFEEAVKLPASEAAEASKLMHEGHELLTEAAWLAKKAGDEELAKEAKKARKEAVKKGKEAQAASAAA
B5: design_609_7ee6ce64-4629-41e8-bcb4-ba0da017284d_2409_dldesign_0_cycle1_af2pred (protein)
chain: SMEEEELRKKADEVAEKAAKIAEEADPELGKKFRERAEKAKKDPVDAYAYYVAQAAKSGGIILEKLGKEEEGKKLKELGKELEKALEE
B6: design_609_7ee6ce64-4629-41e8-bcb4-ba0da017284d_2421_dldesign_0_cycle1_af2pred (protein)
chain: AAKEEVEKKAEEVIKKLKEIGEKDPNAKELTDDLIKTLKKEVEKYKDDPEKAKKAVDKAEKTADSLEEAVKY
B7: design_609_7ee6ce64-4629-41e8-bcb4-ba0da017284d_2406_dldesign_0_cycle1_af2pred (protein)
chain: ETEKKIKYLKEALYYLHLAIESAKLGSPPEAARRFVEIGIKKALEGDEEVGKELEKLLKELSPEEAAEAGAKLVEERIKELE
B8: design_609_7ee6ce64-4629-41e8-bcb4-ba0da017284d_2408_dldesign_0_cycle1_af2pred (protein)
chain: SSAAEEAAKKVEETAKKIKEEGLPEEEAKKLLSEALLLVADHDSPELAERALKAFEELSKYYPGAAKAAKILKRRLEALKKN
B9: design_609_7ee6ce64-4629-41e8-bcb4-ba0da017284d_2085_dldesign_0_cycle1_af2pred (protein)
chain: LEEKLKELRALAKEAAEKAKEEGATKTANLLLKGVEASPLKAVGYVLVAADLLKASEKLKPWAEKLEKAAEEV
B10: design_609_7ee6ce64-4629-41e8-bcb4-ba0da017284d_2235_dldesign_0_cycle1_af2pred (protein)
chain: MKAKEEAEKKVEEVVEKGEKKVEEMKGLTAEEAEKVRNEIILEGQEVAAEAKKVDPEVGKKGFEKFRKVGEKAEKAVEEVK
B11: design_609_7ee6ce64-4629-41e8-bcb4-ba0da017284d_2350_dldesign_0_cycle1_af2pred (protein)
chain: SEKKLKAQKEALKLVEEVAKYAEEDPETAPKFGKEKAEEAYKYALELGLSEEEAEKLRKTTLRLVEAEIRGAKLVAEKRKKALE

Target: VTCN1, Q7Z7D3
Sequence (Q7Z7D3 whole entry): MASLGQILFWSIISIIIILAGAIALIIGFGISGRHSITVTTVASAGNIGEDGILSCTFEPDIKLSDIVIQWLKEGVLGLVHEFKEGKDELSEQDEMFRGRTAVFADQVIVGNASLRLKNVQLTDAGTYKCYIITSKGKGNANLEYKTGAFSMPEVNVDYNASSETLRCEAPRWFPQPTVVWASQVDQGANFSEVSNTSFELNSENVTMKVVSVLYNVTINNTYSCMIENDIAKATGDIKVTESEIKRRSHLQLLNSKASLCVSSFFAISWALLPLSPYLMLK

Binder	binding in a display sort
B1	not found
B2	not found
B3	not found
B4	not found
B5	not found
B6	not found
B7	not found
B8	not found
B9	not found
B10	not found
B11	not found
